Where “and” joins values, the source holds several entries; their conditions need not be identical. Equal entries are not always repeated. Inconclusive results are not listed. Where a call stands in place of a potency, no number is given. Calls of active or inactive are those of the source. The call rests on the fitted dose curve; in most records, active means well fitted inhibition curve with a large enough effect in the repeat runs; inconclusive means weak or mixed curves, or effect the other way; inactive means no such curve, though single readings can be large or run the other way.

Potency and activity, negative = inhibition data for 40 compounds are collected here from PubChem BioAssay (Tox21).
Potency means the concentration at half of the fitted maximal effect.

This experiment in a line: qHTS assay to identify small molecule antagonists of the retinoic acid receptor (RAR) signaling pathway (AID 1159552; further: nearly all actives have a fitted effect of over 50% in size). Conditions: C3RL4 RARE luciferase reporter, retinol-stimulated, 6 h; series mostly up to 92.4 µM. The source says:
National Center for Advancing Translational Sciences [NCATS]
NIH Chemical Genomics Center [NCGC]
U.S. Environmental Protection Agency [EPA]
National Institutes of Environmental Health Sciences [NIEHS]
National Toxicology Program [NTP]
U.S. Food and Drug Administration [FDA]
All-trans Retinoic acid (atRA) is the potent natural metabolite of retinol and plays an important role in normal embryonic development and maintenance of cellular phenotype in adult animals. atRA is the activating ligand for the retinoic acid receptors (RARs) which form heterodimers with retinoid X receptors (RXRs) on the retinoic acid response element (RARE). Through activation of the RAR/RXRs nuclear receptors, atRA regulates the transcription of a large number of protein-coding genes and regulatory RNAs. Intracellular levels of atRA are controlled by the retinol signaling pathway (RSP) that regulates the biosynthesis and catabolism of atRA to maintain physiological levels. Chemicals that interfere with the RSP can cause abnormal intracellular levels of atRA and therefore are potential developmental toxicants. To assess compounds for the potential adverse effect on embryonic development through interfering with retinol signaling, a cell-based RARE luciferase reporter gene assay was used. C3RL4 cell line (OARSA/CFSAN/FDA, Laurel, MD) was used to screen Tox21 10K compound library for identifying inhibitors of the RSP.
Tox21 Assay Protocol Summary:
C3RL4 cells were seeded at 1,000/well in 4 uL of assay medium into white solid 1,536-well tissue culture plates (Greiner Bio-One North America Inc. Monroe, NC) using a Multidrop Combi (Thermo Scientific, Waltham, MA) dispenser. After incubation at 37 C and 5% CO2 for an overnight, 23 nL of compounds dissolved in DMSO, positive control or DMSO only were transferred by a Pintool station (Kalypsys, San Diego, CA). One ul of 1 uM (final concentration) of Retinol was added right after the compound addition by using a Flying Reagent Dispenser (FRD) (Aurora Discovery, San Diego, CA). After 6 hr incubation at 37 C and 5% CO2, 5 uL of Amplite Luciferase reagent (AAT Bioquest Inc. Sunnyvale, CA) was added to each assay plate using an FRD. Luminescence was quantified on a ViewLux plate reader (PerkinElmer, Waltham, MA) after 30 min incubation at room temperature.
Background: Quantitative high-throughput screening tests each substance at several concentrations.
Regarding `O=CC1CC1`, the Potency entry was “inactive”.

Consider `CCCCCCCC/C=C\CCCCCCCC(=O)NCc1ccc(O)c(OC)c1`, for which the Potency entry is “inactive”.

Take `CO[Si](CCC1CCC2OC2C1)(OC)OC` (stereo not given): the Potency result was “inactive”.

On to `C=C1C(C)(C)[C@@]2(Cl)C(Cl)[C@]1(Cl)C(Cl)(Cl)C2(Cl)Cl` (stereo not given in full), for which the Potency was 60 µM (active).

Consider `C[C@H]1O[C@@H](O[C@H]2[C@@H](O)C[C@H](O[C@H]3[C@@H](O)C[C@H](O[C@H]4CC[C@@]5(C)[C@H](CC[C@@H]6[C@@H]5C[C@@H](O)[C@]5(C)[C@@H](C7=CC(=O)OC7)CC[C@]65O)C4)O[C@@H]3C)O[C@@H]2C)C[C@H](O)[C@@H]1O`, for which the Potency entry was “inactive”.

Regarding `CCCCC(CC)COC(=O)c1ccc(O)cc1` (stereo not given), the Potency result was “inactive”.

Turning to `C=C(C)CCCC`, the Potency result is “inactive”.

In the case of `Nc1ccc2cc3ccc(N)cc3nc2c1`, the Potency was 4.33 µM (active) and 16.8 µM (active).

In the case of `CC(C)(C)C1=CC(=O)C=C(C(C)(C)C)C1=O`, the Potency result was “inactive”.

For the compound `COc1cccc(OC)c1O`, the Potency entry is “inactive”.

Consider `CCc1c(C(=O)O)c(=O)cnn1-c1ccc(Cl)cc1`, for which the Potency entry is “inactive”.

With `COc1ccc(C#N)cc1`, the Potency result is “inactive”.

Take `Oc1cc2ccccc2cc1O`: the Potency result was “inactive”.

Consider `Clc1cccnc1`, for which the Potency entry was “inactive”.

In the case of `CC(=O)OC(OC(C)=O)c1ccc([N+](=O)[O-])o1`, the Potency is 27.8 µM (active).

For `COc1cc(C(C)C)c2c(c1)S(=O)(=O)N(COc1cc(=O)n3cccc(OCCN4CCCCC4)c3n1)C2=O`, the activity, negative = inhibition was 1.67% [at 19 µM] (inactive).

In the case of `CSc1c(Cl)c(Cl)c(Cl)c(Cl)c1Cl`, the Potency entry is “inactive”.

For `Clc1cc(Cl)c(-c2c(Cl)c(Cl)cc(Cl)c2Cl)cc1Cl`, the Potency result was “inactive”.

Take `N#CSCSc1nc2ccccc2s1`: the Potency is 17.2 µM (active).

As for `Cc1cc2c(C(C)C)c(O)c(O)c(C=O)c2c(O)c1-c1c(C)cc2c(C(C)C)c(O)c(O)c(C=O)c2c1O`, the Potency result was “inactive”.

With `OCCCc1cccnc1`, the Potency result is “inactive”.

Turning to `O=S(=O)(O)c1cc(S(=O)(=O)O)c2ccc3c(S(=O)(=O)O)cc(S(=O)(=O)O)c4ccc1c2c43`, the activity, negative = inhibition was 14.4% [at 19 µM] (inactive).

Consider `CC(COC(=O)c1ccccc1)OC(=O)c1ccccc1` (stereo not given), for which the Potency result is “inactive”.

With `O=C1OC(=O)c2cccc3cccc1c23`, the Potency result was “inactive”.

For `Cc1cnccn1`, the Potency result is “inactive”.

For `CNC(=S)NN`, the Potency is 43.3 µM (active).

For the compound `CCOB(OCC)OCC`, the Potency entry is “inactive”.

For the compound `CCC1CCCCC1`, the Potency entry was “inactive”.

With `CCOC(/C=C(\C)CCC=C(C)C)OCC`, the Potency entry is “inactive”.

`c1ccc2c(c1)CCC2`: the Potency result is “inactive”.

On to `Cc1cccc(N(C)C)c1`, for which the Potency entry is “inactive”.

Consider `CCc1c(Br)c(Br)c(Br)c(Br)c1Br`, for which the Potency result is “inactive”.

For `CCCCCCCCCCCCCCCCCO`, the activity, negative = inhibition is -5.96% [at 19 µM] (inactive).

`CC(=O)OC1CCCCC1`: the Potency result is “inactive”.

As to `Cc1cc(C)c(C=O)c(C)c1`, the Potency result is “inactive”.

Take `OCCCS`: the Potency entry was “inactive”.

For the compound `Oc1ccc(-c2ccc(O)cc2)cc1`, the Potency result was “inactive”.

On to `CN(C)CCCN1c2ccccc2Sc2ccc(C(F)(F)F)cc21`, for which the Potency was 29.8 µM (active).

`CN1CN(C)CN(C)C1`: the Potency result was “inactive”.

In the case of `CC(C)c1ccc(O)c(C(C)C)c1`, the Potency entry is “inactive”.
